Compound activity: PubChem, National Center for Advancing Translational Sciences (NCATS)
USP1 inh – Inhibitors of USP1/UAF1: Primary Screen. hit rate 0.23% among 390,000. recombinant USP1/UAF1, Ub-Rhodamine cleavage fluorescence. AID 743255, 2014. Ubiquitin carboxyl-terminal hydrolase 1 (Homo sapiens), O94782. Potency, µM (doses to about 57.1 µM), for the others: top-dose activity change, negative = inhibition, hits mostly inhibitors; further: potency means the concentration at half of the fitted maximal effect; on the % scale 0 is the no-effect control and ±100 the full control effect; nearly all actives have a fitted effect of over 60% in size
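In this screen, compounds sit with the deubiquitinase complex (1nM) for 15 min at room temperature before Ub-Rho is added at 150nM final. Fluorescence rise is then followed for 6 reads every 60 seconds.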
USP2a block – qHTS Assay for Inhibitors of Ubiquitin-specific Protease USP2a Using CHOP2 as the Reporter | Ubiquitin carboxyl-terminal hydrolase 2 (Homo sapiens), O75604 | USP2 core, Ub-CHOP2 coupled fluorogenic reporter, 485/531 | Potency, µM (top dose mostly 38.3 µM), for inactives: at the top dose activity change, negative = inhibition, usual class: inhibitors | hit rate 0.01% among 330,000 | AID 463254, 2010;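 further: potency means the concentration at half of the fitted maximal effect; plate controls were DMSO wells for no effect and full inhibition by NEM control for full effect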
Target sequence (O75604 whole entry, looked up): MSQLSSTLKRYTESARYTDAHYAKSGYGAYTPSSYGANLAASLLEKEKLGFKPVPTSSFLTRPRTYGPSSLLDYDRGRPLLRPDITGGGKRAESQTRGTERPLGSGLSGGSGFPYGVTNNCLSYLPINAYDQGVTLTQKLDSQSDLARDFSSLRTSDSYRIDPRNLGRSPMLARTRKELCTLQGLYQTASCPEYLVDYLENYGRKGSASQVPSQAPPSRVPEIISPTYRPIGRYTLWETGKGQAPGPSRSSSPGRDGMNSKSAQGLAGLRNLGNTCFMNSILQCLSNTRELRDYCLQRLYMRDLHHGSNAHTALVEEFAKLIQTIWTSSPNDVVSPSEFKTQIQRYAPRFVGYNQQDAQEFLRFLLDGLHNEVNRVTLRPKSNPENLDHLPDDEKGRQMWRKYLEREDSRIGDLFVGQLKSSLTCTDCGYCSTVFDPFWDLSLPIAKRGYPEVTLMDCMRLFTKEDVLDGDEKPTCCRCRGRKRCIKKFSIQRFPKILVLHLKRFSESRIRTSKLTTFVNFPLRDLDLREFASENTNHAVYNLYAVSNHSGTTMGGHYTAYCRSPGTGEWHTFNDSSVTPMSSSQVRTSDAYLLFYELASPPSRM
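USP2 core (10nM final) preincubated 30min RT with compound in 20mM Tris-HCl pH 8.0, 2mM CaCl2, 2mM beta-mercaptoethanol, 0.05% CHAPS; 25nM Ub-CHOP2 plus 25nM reporter substrate added, fluorescence (Ex485/Em531) read after 60min.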
ATXN2 expr inh – Primary qHTS for Inhibitors of ATXN expression | HEK-293 ATXN2-luciferase reporter, luminescence, 24 h | Potency, µM (doses to about 57 µM), for the others: top-dose activity change, negative = inhibition, actives largely listed as inhibitors | hit rate 0.72% among 360,000 | AID 1745845, 2022; further: potency means the concentration at half of the fitted maximal effect; on the % scale 0 is the no-effect control and ±100 the full control effect; nearly all actives have a fitted effect of over 55% in size
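ATXN2-luciferase reporter cells (luciferase flanked by upstream and downstream ATXN2 gene portions) were treated 24 h at 37 °C with compounds at up to 57 uM. SteadyGlo luminescence gave expression; GF-AFC fluorescence gave viability.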
ATXN viability – Viability Counterscreen for Primary qHTS for Inhibitors of ATXN expression; S2 cells (HEK-293 line with an ATXN2-luciferase reporter) viability, CellTiter-Fluor protease fluorescence, 24 h; AID 651635, 2014; Potency, µM (doses to about 56.7 µM), usual class: cytotoxic; hit rate 0.49% among 400,000; further: potency means the concentration at half of the fitted maximal effect; nearly all actives have a fitted effect of over 40% in size
IL-1B inflam inh – qHTS for Inhibitors of Inflammasome Signaling: IL-1-beta AlphaLISA Primary Screen | THP-1 LPS/ATP IL-1B secretion, AlphaLISA, 16 h; active compounds read low | activity change, % at 57.5 µM | hit rate 4.7% among 360,000 | AID 743279, 2014; in the data active means activity change below about -50%; inconclusive means mostly about -30% to -49%; further: on the % scale 0 is the no-effect control and ±100 the full control effect
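Secreted IL-1B measured by AlphaLISA bead assay after 16 h compound exposure of THP-1 cells; compounds (final up to 57.5 uM) added 1 h before LPS (250 ng/mL) and ATP (1.25 mM) stimulation; lower signal means less secretion.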
* marks the source's active call; other numbers are inactive results; i = inactive; ? = inconclusive; / = no result given; [ ] = remark or other dose. The list is not random: actives were taken first. Their share in the collection is about 4.8%. Unless noted, the call rests on the fitted dose curve; in most records, active means well fitted curve in the direction sought with a large enough effect; inconclusive means small, poorly fitted or top-dose-only effect, or another doubt; inactive means no such curve, though single readings can be large; an effect the other way counts as inactive or inconclusive.

SMILES	USP1 inh	USP2a block	ATXN2 expr inh	ATXN viability	IL-1B inflam inh
CC1CCCN(CCCNC(=O)c2ccc3c(c2)N(Cc2ccc(F)cc2)C(=O)c2ccccc2S3=O)C1 (stereo not drawn)	-8%	0%	-25%	i	-58*
O=C(CCS(=O)(=O)c1ccccc1)Nc1nc(-c2cccs2)cs1	-20%	4%	-2%	?	-74*
CCCCN(C)C(=O)c1ccc(Nc2nc(C(N)Cc3ccc(C(F)(F)F)cc3)cs2)nc1 (stereo not drawn)	/	/	-1%	32µM*	-30
O=C(Nc1ccc(Cc2ccncc2)cc1)c1ccc(Cl)c([N+](=O)[O-])c1	-18%	-1%	-19%	?	-73*
CCc1nc2ccc(C(=O)NC3CCN(Cc4ccccc4)CC3)cn2c1N(C)Cc1cccs1	/	/	-2%	?	-52*
CC(C)c1ccc(NC(=O)CSC2=Nc3ccccc3C3=NC(CC(=O)NCc4ccc(F)cc4)C(=O)N23)cc1 (stereo not drawn)	-8%	/	/	/	/
N#C/C(=C\c1ccccc1C(=O)O)c1nc2ccccc2[nH]1	-19%	-1%	-6%	/	13
CCCCCc1ccc(C(=O)CCC(=O)OCC(=O)N(CC)c2c(N)n(Cc3ccccc3)c(=O)[nH]c2=O)cc1	?	0%	?	?	12
O=C1C(Sc2ccccc2)=C[C@@]2(O)CC[C@@H](O)[C@]1(Sc1ccccc1)[C@H]2O	/	/	?	?	-80*
Cc1cccc(-n2ncc3c2CCCC3NC(=O)C2=CC(=O)CC(C)(C)O2)c1C (stereo not drawn)	-22%	0%	-11%	i	i
Cc1ccc(C(=O)Sc2cccccc2=O)cc1	-19%	-9%	?	/	-97*
COc1ccc(CCNC(=S)NC(=O)c2cccc([N+](=O)[O-])c2)cc1OC	-11%	0%	2%	i	-23
Cc1ccc(CSc2nc3cccnc3n2Cc2ccc(C(=O)NC3CCCCC3)cc2)cc1	-16%	/	/	/	/
CCOC(=O)C1CCN(C(=O)c2ccc3c(=O)n4nc(Nc5cc(C)ccc5C)sc4nc3c2)CC1	-11%	0%	-30%	i	33
CC(O)[C@H]1CN=C(N)N1CC1CCCCC1 (stereo partly drawn)	2%	/	6%	i	28
COc1cc(C2C(C#N)=C(N)N(c3cccnc3)C3=C2C(=O)CCC3)ccc1O (stereo not drawn)	-9%	5%	5%	i	-59*
CSc1ccc(C2c3c(oc4ccc(F)cc4c3=O)C(=O)N2c2ccc(C)cn2)cc1 (stereo not drawn)	-19%	/	12%	i	/
CC(C)(CC(=O)OCC(=O)Nc1ccc(F)c(Cl)c1)CC1=NS(=O)(=O)c2ccccc2N1	-24%	/	?	i	/
Cc1cncn1CCc1nc2c3ccccc3nc(SCC(=O)Nc3cccc(Cl)c3)n2n1	-25%	-16%	25µM*	16µM*	-97*
CSc1ncccc1C(=O)NCC1Cc2cc(F)cc(-c3cncnc3)c2O1 (stereo not drawn)	/	/	/	i	/
CCOc1ccc(C(=O)N/N=C/c2cccc3cccnc23)cc1	-14%	3%	?	i	163
CCCCCCSc1cc(-c2nc3ccc(Cl)cn3c2NCCCC)ccc1OC	-27%	-1%	6%	i	0
Cc1cccc(Cn2cc(/C=C/[N+](=O)[O-])c3ccccc32)c1	?	1%	-77%	?	-67*
O=C1C(Nc2ccccc2)=C(N2CCCCC2)C(=O)c2ccccc21	25µM*	1%	-11%	?	-3
COc1cc(Cl)cc(/C=C/c2ccc3ccccc3n2)c1OC(C)=O	-21%	-5%	75%	i	-102*
SMILES	USP1 inh	USP2a block	ATXN2 expr inh	ATXN viability	IL-1B inflam inh
CCOC(=O)c1ccc(CN(Cc2ccc(F)cc2)S(=O)(=O)c2ccc(F)c(C(=O)Nc3ccc(Cl)cc3F)c2)cc1	-12%	/	/	/	/
COC(=O)c1ccc(Cn2cc(/C=C\[N+](=O)[O-])c3ccccc32)o1	-5%	-5%	?	?	-102*
O=C(/C=C/[C@H]1O[C@@H](n2ccc(=O)[nH]c2=O)[C@H](O)[C@@H]1O)NCC1CCCO1 (stereo partly drawn)	/	/	7%	i	9
Cc1ccc(C(=O)NCCSCc2ccc(Cl)cc2Cl)cc1[N+](=O)[O-]	-30%	-4%	-15%	?	-58*
O=C(c1cc(-c2ccccc2)n[nH]1)N1CCc2c([nH]c3ccccc23)C1c1ccccn1 (stereo not drawn)	-11%	-5%	?	?	-65*
O=S1(=O)C=C(Sc2nc3ccccc3s2)c2ccccc21	-10%	2%	?	7.1µM*	-66*
O=C(COc1ccccc1)Nc1cccc(-c2nc3cc4ccccc4cc3[nH]2)c1	-18%	-8%	-20%	?	-85*
COc1cccc(S(=O)(=O)NCc2ccc(C(=O)N3CCN(Cc4ccccc4)CC3)cc2)c1	-11%	2%	-19%	i	-67*
COc1oc(C(=O)NC2CCCCC2)c(-c2ccc(Cl)cc2)c1S(=O)(=O)c1ccccc1	-18%	/	?	?	-58*
COc1cc(-c2cc3nc(NCCc4ccncc4)ccn3n2)cc(OC)c1OC	/	/	17%	i	-58*
COc1ccc(Nc2cc(Nc3ccc(OC)cc3)ncn2)cc1	-20%	2%	14%	i	-2
O=C(CCC(=O)N1CCN(c2cccc(Cl)c2)CC1)N1CCN(c2ccccc2)CC1	-14%	-7%	?	i	-18
Nc1nc(N)c(S(=O)(=O)c2ccccc2)c(Nc2ccccc2)n1	-26%	/	1%	i	/
COCCNc1c(-c2ccc(OC)c(OC)c2)nc2ccc(Cl)cn12	-10%	1%	-11%	i	?
Cc1ccc(-c2csc(N3CCC[C@@H]3C(=O)NCCn3c(C(F)(F)F)nc4ccccc43)n2)cc1	?	-2%	?	?	-12
COc1ccc(NC(=O)Cn2c(=O)cc(C)c3c(C)nn(C)c32)cc1	-16%	/	-3%	i	/
Cc1cc(C)nc(Sc2nc(Nc3ccccc3)nc(Sc3nc(C)cc(C)n3)n2)n1	-6%	1%	13%	i	-54*
CC(=O)Nc1ccc(CN2C(=O)C(CCc3ccccc3)ON=C2c2cnccn2)cc1 (stereo not drawn)	/	/	10%	i	0
CCOc1ccc2nc3c(cc2c1)CN(CCCO)C(=NCCOC)S3	-15%	-2%	19%	i	?
CCn1c(-c2ccccc2F)nc2cc(NC(C)=O)cc(C(=O)N(C)Cc3ccccn3)c21	/	/	/	i	/
